In PubChem BioAssay (NCI):
This is part of a sample that, as a whole, favours compounds with a hit. Of some 79,000 tested, about 15% had one in any assay. Calls of active or inactive are those of the source. Rule as the data show it: active = growth inhibition above about 70%; inactive = the rest. Where a SMILES comes first, the peptide text is derived from it. [ ]: non-standard residue; d: D form. ΔPro = O=C(O)[CH]1C=CCN1

Tests used:
[1] = NCI Yeast Anticancer Drug Screen. Data for the rad50 strain (AID 155);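 also: 0% = growth of vehicle-only cultures of the same strain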; conditions: S. cerevisiae rad50 strain growth inhibition; at 50.0 µM; active compounds read high
In short: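 Compounds were tested on a yeast strain with an engineered DNA damage repair alteration; the reported value is growth inhibition normalised to vehicle treatment.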

[2] = NCI Yeast Anticancer Drug Screen. Data for the mec2-1 strain (AID 157); conditions: S. cerevisiae mec2-1 strain, at 50.0 µM, active compounds read high
In short: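 Using mec2-1 yeast: add compound, measure growth, express inhibition versus vehicle-treated cultures.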

[3] = NCI Yeast Anticancer Drug Screen. Data for the sgs1 mgt1 strain (AID 161);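 also: 0% = growth of cultures given vehicle only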; conditions: S. cerevisiae sgs1 mgt1 strain, at 50.0 µM, active compounds read high
In short: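 Compounds are added to genetically altered yeast, and growth is compared with cultures given vehicle alone to give percent inhibition.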

[4] = NCI Yeast Anticancer Drug Screen. Data for the cln2 rad14 strain (AID 165);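 also: 0% = growth equal to vehicle treated cultures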; conditions: S. cerevisiae cln2 rad14 strain, at 50.0 µM, active compounds read high
In short: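 Yeast strain cln2 rad14, bearing defects in cell cycle control and DNA repair, serves as the test system; values reflect growth inhibition compared with vehicle.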

[5] = NCI Yeast Anticancer Drug Screen. Data for the bub3 strain (AID 167); conditions: S. cerevisiae bub3 mutant strain, at 50.0 µM, active compounds read high
In short: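 Growth of a checkpoint-deficient yeast mutant is measured after compound exposure. Values represent inhibition relative to vehicle.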

[6] = NCI Yeast Anticancer Drug Screen. Data for the mlh1 rad18 strain (AID 175); conditions: S. cerevisiae mlh1 rad18 strain growth inhibition; at 50.0 µM; active compounds read high
In short: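 Steps: expose repair-defective yeast to compound; measure growth; express inhibition against vehicle-treated controls.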

Measured: growth inhibition

O=c1[nH]c2ccccc2nc1/C=C\NC(=S)Nc1cc(Cl)ccc1Cl
inactive: [1] -45.5% | [2] -32.1% | [3] -44.1% | [4] -14.8% | [5] -30.6% | [6] -40.1%

CNc1ccccc1C(=O)N/N=C/c1c(O)ccc2ccccc12
inactive: [1] -3.15% | [2] 18.3% | [3] 19% | [4] -10.3% | [5] 36.1% | [6] 2.45%

O=C(Cl)C(Cl)(c1ccccc1)c1ccccc1
inactive: [1] 2.15% | [2] 13.6% | [3] 4.15% | [4] -6.9% | [5] 17.1% | [6] 3.75%

O=C(Oc1ccc(OC(=O)c2ccc([N+](=O)[O-])cc2)cc1)c1ccccc1
inactive: [1] 9.85% | [2] -2.25% | [3] -1.4% | [4] 26.4% | [5] -3.05% | [6] 5.25%

O=C(CN1CCOCC1)Nc1ccc(S(=O)(=O)c2ccc([N+](=O)[O-])cc2)cc1
active: [3] 99.3% | [4] 98.3% | [5] 96.7%
inactive: [1] 52.3% | [2] 15% | [6] 26.1%

COC(=O)c1ccncc1
inactive: [1] -2.6% | [2] 2.95% | [3] -2.8% | [4] -35.8% | [5] 10.4% | [6] -0.45%

O=C(O)c1c(Br)c(Br)c(Br)c(Br)c1C(=O)Nc1ccccc1F
inactive: [1] 7% | [2] -3.3% | [3] 7.55% | [4] 20.2% | [5] 4% | [6] 12.4%

CCc1nnc2ncccn12
inactive: [1] -1.15% | [2] -10.9% | [3] 4.25% | [4] -5.95% | [5] 10.4% | [6] -2.9%

CCC[CH2][Sn]([CH2]CCC)([O]C(=O)c1nccnc1N)[O]C(=O)c1nccnc1N
active: [1] 92.2% | [2] 92.5% | [3] 93% | [4] 92.2% | [5] 90.3% | [6] 88.2%

CC(=O)OC(C)C(=O)OCC1OC(OC(=O)C(C)OC(C)=O)C(OC(=O)C(C)OC(C)=O)C(OC(=O)C(C)OC(C)=O)C1OC(=O)C(C)OC(C)=O (stereo unspecified)
inactive: [1] 7.6% | [2] -13.8% | [3] -10.6% | [4] -42.4% | [5] -12.1% | [6] 7.95%

c1cc[n+](-c2nc3ccccc3[n-]2)cc1
inactive: [1] 2.75% | [2] -7% | [3] 6.25% | [4] -18.5% | [5] -13.8% | [6] 3.5%

O=C1c2ccccc2-c2c1c1ccccc1c(=O)n2Cc1ccccc1
inactive: [1] 6.1% | [2] -14.2% | [3] 2.85% | [4] 8.05% | [5] -16.9% | [6] -63.8%

CC(=O)NC1CCCC(CC2CCCCC2)C1 (stereo unspecified)
inactive: [1] 18.4% | [2] 0.45% | [3] -7.8% | [4] -56% | [5] 17.6% | [6] -14.9%

C=CC[n+]1cccc(Oc2ccc([N+](=O)[O-])cc2[N+](=O)[O-])c1
inactive: [2] 12.4% | [3] 63.5% | [4] 31.3% | [5] 18.1% | [6] 54.7%
active: [1] 73.7%

C=CC12CCC(CC1)n1c(=O)n(C)c(=O)n12
inactive: [1] -8.05% | [2] -11.7% | [3] -11.4% | [4] -34.5% | [5] -18% | [6] -6.8%

C[C@]12CCC[C@H](O)[C@H]1O2
inactive: [1] -6.45% | [2] 3.25% | [3] -16.1% | [4] 0.55% | [5] 0.5% | [6] -10.2%

O=C1C(NS(=O)(=O)c2ccccc2)=C(N(Cc2ccccc2)Cc2ccccc2)C(=O)c2ccccc21
inactive: [1] 9.1% | [2] 7.4% | [3] 26.1% | [4] 2.1% | [5] 8.95% | [6] -6.75%

CCNc1ccc(C)cc1
inactive: [1] 55.4% | [2] -4.1% | [3] 0.1% | [4] -14% | [5] -5.15% | [6] 33.5%

CC(Cc1ccccc1)Nc1ccccc1 (stereo unspecified)
inactive: [1] 17.8% | [2] 3.5% | [3] 31.4% | [4] -10.3% | [5] -12.5% | [6] 62.4%

O=S1(=O)C=Cc2ccccc2CC1
inactive: [1] -4.15% | [2] -12.2% | [3] -22.4% | [4] -10.8% | [5] 0.9% | [6] -27.8%

CC(=O)Nc1cc(F)c(N=Nc2ccc(F)cc2)c(F)c1
inactive: [1] 5.3% | [2] -0.6% | [3] 13.4% | [4] -36.9% | [5] -16.1% | [6] 3.45%

COc1cc2c(cc1OC)C(=O)C(C1CCCCC1)NC2 (stereo unspecified)
inactive: [1] 20.7% | [2] 9.85% | [3] 8.9% | [4] 0.45% | [5] 16.1% | [6] 30.4%

O=C(N=Nc1c(O)[nH]c2ccccc12)C(=O)N=Nc1c(O)[nH]c2ccccc12
inactive: [1] -4.95% | [2] 8.35% | [3] 9.5% | [4] -1.1% | [5] 7.15% | [6] 26.6%

O=C(CC1C(=O)Nc2ccccc2S1=O)Nc1cccc(Cl)c1 (stereo unspecified)
inactive: [1] -32.2% | [2] -31.1% | [3] -4.5% | [4] 18.2% | [5] 10.1% | [6] -25.2%

CCC(=S)Nc1ccc(Cl)cc1
inactive: [1] -1.9% | [2] -44.6% | [3] -34.5% | [4] -21.2% | [5] -36.9% | [6] -35.4%

NC(CSC(c1ccccc1)(c1ccccc1)c1ccccc1)C(=O)OC(c1ccccc1)c1ccccc1 (stereo unspecified)
inactive: [1] 19.3% | [2] -7% | [3] 29.6% | [4] -44.5% | [5] -18.7% | [6] 22.2%

CC(C)C(CNC(=O)c1ccc([N+](=O)[O-])cc1)(C(C)C)C(C)C
inactive: [1] -2.6% | [2] -36.2% | [3] -3.85% | [4] -3.7% | [5] 17.8% | [6] -1.65%

O=S1(=O)CC(O)C(Br)C1 (stereo unspecified)
inactive: [1] -6.7% | [2] 24.1% | [3] 10.1% | [4] 4.85% | [5] 2.35% | [6] -10.8%

CCOC(=O)C[n+]1ccc(C(=O)OCC)cc1
inactive: [1] -7.1% | [2] -15.2% | [3] 0.05% | [4] 2.3% | [5] 11.1% | [6] 3.5%

CC(=O)OC1COC([n+]2cccc(C(N)=O)c2)C(OC(C)=O)C1OC(C)=O (stereo unspecified)
inactive: [1] -36.5% | [2] -22.7% | [3] -25.9% | [4] -32.6% | [5] -9.95% | [6] -20%

CC(C)(C)CC(C)(C)N
inactive: [1] -2.65% | [2] -4.8% | [3] -16.9% | [4] -41.5% | [5] -2.35% | [6] 20.6%

CSc1ccc(NC(=O)CCc2ccccc2)cc1
inactive: [1] 7.7% | [2] 6.45% | [3] 13.2% | [4] -4% | [5] 41.5% | [6] 24.1%

CCc1cc2c(ccc3ccccc32)c2c1CCC2
inactive: [1] -11.6% | [2] -11.7% | [3] -1.8% | [4] -17.1% | [5] 5.3% | [6] 1.6%

CN1Cc2ccccc2[C@H]2C(c3ccccc3)=NN(c3ccccc3)[C@H]21
inactive: [1] 39.6% | [2] 26.9% | [3] 59.2% | [4] 9.6% | [5] 41.2% | [6] 37.2%

CCOC(=O)C1C/C(C)=C(/C)SCCCS1 (stereo unspecified)
inactive: [1] 18.8% | [2] 3.2% | [3] -5.5% | [4] 21.1% | [5] 5.05% | [6] -67.2%

CC(C)c1ccc(/C=C2/C=C(c3ccc4ccccc4c3)OC2=O)cc1
inactive: [1] -9.25% | [2] -1.7% | [3] -31.8% | [4] -3.75% | [5] -17.8% | [6] -18.9%

O=C(O)C1C=CCN1C(=O)C1C=CCN1C(=O)C1C=CCN1 (stereo unspecified) (H-[ΔPro]-[ΔPro]-[ΔPro]-OH; configuration not given here)
inactive: [1] -68.7% | [2] -38.6% | [3] -25.5% | [4] 0.05% | [5] 0.25% | [6] -31.5%

O=C1C(=S)Nc2c(F)cccc21
inactive: [1] 21.6% | [2] 51.4% | [3] 24.2% | [4] 39.6% | [5] 29.6% | [6] 31.9%

O=c1oc2ccccc2c2c1Sc1ccccc1N2
inactive: [1] -0.95% | [2] -22% | [3] 17% | [4] 12.8% | [5] 2.05% | [6] -9.1%

NCC(=O)Nc1ccc(Cl)cc1C(=O)c1ccc[nH]1
inactive: [1] 1.4% | [2] -16% | [3] -27.6% | [4] -42.4% | [5] -53.5% | [6] 0.85%

COc1cc2c(c(OC)c1OC)C(=O)[C@H]1OC(=O)N[C@@H]21
inactive: [1] 8% | [2] 3.05% | [3] 5.2% | [4] 2.1% | [5] 12.9% | [6] -32%
